Screening results (PubChem)
Only a selection was taken, and hits are over-represented in it overall.
GIRK2 activ: activators of human GIRK2 potassium channels. G protein-activated inward rectifier potassium channel 2 (Homo sapiens), P48051. 63,000 tested, 0.05% active. calls only for hits at 25 µM. HEK293-GIRK2 thallium flux, Thallos fluorescence, MPD. AID 1259325, 2017; call rule not given here
Numbers without * were called inactive; i = inactive; + = active, no number.

SMILES	GIRK2 activ
O=C(Nc1ccc2c(c1)OCCO2)c1nnn(-c2ccccc2Cl)c1-c1ccccn1	+
COc1ccc2c(c1)c(CC(=O)NCCCCNC(=O)c1ccc(F)cc1)c(C)n2C(=O)c1ccc(Cl)cc1	i
O=C(CSc1ncccc1-c1nc2ccccc2[nH]1)NCC1CCCO1 (configuration not stated)	i
COc1ccc(NC(=O)NC2CC2)cc1N1CCCC1=O	i
O=C(/C=C/c1cccs1)N1CCN(S(=O)(=O)C2CC2)CC1	i
CC(Cc1ccco1)NC(=O)C(=O)Nc1ccc(OC(F)(F)F)cc1 (configuration not stated)	i
O=C(Nc1cc(Cl)ccc1O)c1cnn2c1OCCC2	+
COc1cc(/C=C2\SC(=S)N(c3cccc(O)c3)C2=O)ccc1O	i
COc1ccc(-c2nc(SCC(=O)NCC3CCCO3)c(-c3ccc(C)cc3)[nH]2)cc1OC (configuration not stated)	i
N#Cc1nc(-c2ccc(S(=O)(=O)N3CCCC3)cc2)oc1N1CCC(C(N)=O)CC1	i
O=C(Nc1nccs1)c1nnn(-c2ccccc2)c1-c1ccccn1	i
COc1cccc2cc(C(=O)NCC#CCOc3ccc4c(c3)OCO4)c(=O)oc12	i
Cc1ccc(N2CN(CC(=O)N(C)C3CCCCC3)S(=O)(=O)c3cccnc32)cc1	i
COc1ccccc1/C=C1\Oc2cc(OCC#N)ccc2C1=O	i
COc1coc(C(=O)Nc2ccc(Oc3ccccc3)cc2)cc1=O	+
COCCNC(=O)CSc1nc(-c2ccc(C)cc2)[nH]c1-c1ccccc1	i
CC(C)(C)OC(=O)COc1ccc2c(=O)c(-c3ccccc3)c(C(F)(F)F)oc2c1	i
O=C(Cn1ccc2ccccc21)Nc1cc(N2CCN(Cc3ccccc3)CC2)ncn1	i
CCCC(NC(=O)[C@H](O)[C@H](N)Cc1ccccc1)C(=O)O (some centres not stated)	i
Cc1ccc(NC(=O)C(=O)NCC(O)(c2ccccc2)C2CC2)cc1N1CCCC1=O (configuration not stated)	i
NC(=O)COc1ccc2c(=O)c(-c3ccc(Cl)cc3)c(C(F)(F)F)oc2c1	+
COc1ccc(SCC2CCN(C(=O)C3CC3)CC2)cc1	i
CCOC(=O)c1c(S(=O)(=O)N2CCN(c3ccc(Cl)cc3)CC2)n[nH]c1C	i
COCC(=O)Nc1cc(-c2cccs2)nn1-c1nc(C)cc(=O)[nH]1	i
O=C(NCC1(c2ccc(F)cc2)CCOCC1)c1cc(-c2ccccc2)on1	i
